Data taken from PubChem BioAssay (NCATS).
Results filed as inconclusive are left out. A call without a number means that no potency is given here. The source made the active and inactive calls. Unless noted, calls come from the whole dose curve; as a rule, active = well fitted curve in the direction sought with a large enough effect; inconclusive = small, poorly fitted or top-dose-only effect, or another doubt; inactive = no such curve, though single readings can be large; an effect the other way counts as inactive or inconclusive.

Assays:
[1] = target: Transient receptor potential cation channel subfamily V member 1 (Homo sapiens) (UniProt Q8NER1); test: HTS Assay for Compounds that Act as Enhancers of the Vanilloid Receptor 1 (AID 488979)
How it was run: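 TRPV1 cells loaded with Fluo-8 calcium dye; compound added and Ca2+ signal (ex 480/em 520 nm) followed 3 min, then capsaicin at EC20 added and read 2 more min to detect enhancement.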

[2] = target: Thyrotropin receptor (Homo sapiens) (UniProt P16473); test: qHTS Assay for Antagonists of the Thyroid Stimulating Hormone Receptor (AID 488980); note: series mostly up to about 58 µM
How it was run: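 Inhibition of cAMP raised by EC80 TSH (4 nM final) was read by HTRF, with lysate cAMP competing against cAMP-d2 for cryptate antibody after 30 min at room temperature. The cells were transfected HEK293 held in phosphodiesterase inhibitor RO 20-1724 at 70 uM.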

[3] = target: D(1A) dopamine receptor (Homo sapiens) (UniProt P21728); test: HTS Assay for Allosteric Agonists of the Human D1 Dopamine Receptor: Primary Screen for Agonists (AID 488981)
How it was run: (§1)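 Tetracycline-induced HEK293 Trex D1 cells with forced coupling to calcium, loaded with no-wash calcium dye; kinetic fluorescence read 180 s after compound addition for agonism, then a further 180 s after an EC20 dopamine challenge for potentiation.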

[4] = target: D(1A) dopamine receptor (Homo sapiens) (UniProt P21728); test: HTS Assay for Allosteric Agonists of the Human D1 Dopamine Receptor: Primary Screen for Potentiators (AID 488982)
How it was run: as §1

[5] = target: D(1A) dopamine receptor (Homo sapiens) (UniProt P21728); test: HTS Assay for Allosteric Agonists of the Human D1 Dopamine Receptor: Primary Screen for Antagonists (AID 488983);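 note: calcium flux response to an EC80 dopamine challenge measured with no-wash dye; nearly all actives have a fitted effect of over 65% in size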
How it was run: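 Screening of inducible HEK293 T-REx D1 cells: compound first, EC80 dopamine 180 s later, each phase read kinetically for calcium over 180 s.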

[6] = Validation screen for small molecules that induce genotoxicity in human embryonic kidney (HEK293T) cells expressing luciferase-tagged ELG1 (AID 493106); note: potency is the fitted concentration of half-maximal effect
How it was run: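 Reporter-gene quantitative HTS in HEK293T cells carrying luciferase-tagged ELG1, whose level climbs under genotoxic stress. Compound exposure lasts 16 hr at 37 °C before luciferase detection.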

[7] = target: Thyrotropin-releasing hormone receptor (Homo sapiens) (UniProt P34981); test: qHTS for Small Molecule Agonists and Allosteric Enhancers of Human TRH Receptor: Validation Screen for Agonists (AID 493127;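 active = calcium activation more than 3 SD above the typical response in the agonist read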;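 note: intracellular calcium rise by fluo-8 fluorescence before TRH EC20 addition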); settings: TRH receptor agonist cell assay; at 2 µM; stronger effect = higher value
How it was run: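 Gq-coupled calcium mobilization in TRHR cells after compound addition, monitored kinetically with fluo-8 dye on an FDSS reader.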

[8] = Nrf2 qHTS screen for inhibitors: Validation (AID 493153; active = well fitted inhibition curve with a large enough effect in the main read-out, with a control signal flat, not every such curve was filed as active); settings: Potency: luciferase luminescence; viability change: measured here: cytotoxicity max response
How it was run: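 Dose-response validation uses reporter A549 cells with firefly luciferase under an antioxidant response element. Compounds stay on cells 18-24 h at 37°C, and luminescence indicates Nrf2-driven transcription.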

[9] = qHTS for Inhibitors of Cell Surface uPA Generation: Validation Assay (AID 493164);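 note: RAW 264.7 macrophage cells exposed to compound for 18 h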
How it was run: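 RAW 264.7, 4000 cells/well, o/n plating; cpd 7-pt 1:5 dilution 2.45 nM–38.3 uM final; 18 h, 37 C/5% CO2; ATP-Lite, 5 s luminescence exposure.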

[10] = target: Galactokinase (Homo sapiens) (UniProt P51570); test: qHTS Validation Assay for Inhibitors of Human Galactokinase (GALK) (AID 493189); note: potency is the fitted concentration of half-maximal effect
How it was run: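 Inhibition was measured as remaining ATP, detected by luciferase luminescence after a 1 h room-temperature reaction. Final conditions: 5 nM GALK, 100 uM galactose, 35 uM ATP, pH 8.0 HEPES buffer.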

[11] = Validation screen for small molecules that induce DNA re-replication in SW480 colon adenocarcinoma cells (AID 504364)
How it was run: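 Cells are treated 48 hr with test compound, stained 40 min with Hoechst at 37 C, and scanned for nuclear fluorescence; compounds inducing re-replication increase nuclei with elevated intensity.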

[12] = target: Peptidyl-prolyl cis-trans isomerase NIMA-interacting 1 (Homo sapiens) (UniProt Q13526); test: qHTS Validation Assay to Find Inhibitors of Pin1 (AID 504536; active = well fitted inhibition curve with a large enough effect in the polarisation, with a control signal flat, not every such curve was filed as active; the % refers to the polarisation; note: potency is the fitted concentration of half-maximal effect)
How it was run: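 Fluorescence polarization competition: compounds (titration) displace HiFluor-488-labeled Pin1-1b peptide from Pin1 (0.3 uM final) in pH 7.5 HEPES buffer with DTT, 10 min at room temperature; %Activity normalized to no-enzyme wells, curves fitted.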

[13] = target: Phosphoglycerate kinase, glycosomal (Trypanosoma brucei brucei) (UniProt P07378); test: qHTS Validation Assay to Find Inhibitors of Phosphoglycerate Kinase (AID 504547); note: potency is the fitted concentration of half-maximal effect
How it was run: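 PGK activity was coupled to GAPDH (100nM final), which generates the unstable substrate 1,3-bisphosphoglycerate in-well. Reactions ran 60 minutes at room temperature in 100mM TEA pH 7.6, 5mM MgCl2, 0.01% Tween-20, then Kinase-Glo Plus luminescence was read.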

[14] = target: phosphoglycerate mutase (Leishmania major) (UniProt Q4Q090); test: qHTS Validation Assay to Find Inhibitors of Phosphoglycerate Mutase (AID 504548); settings: Potency: inhibition qHTS; note: series mostly up to about 58 µM
How it was run: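 Luminescent end-point read-out via Kinase-GloPlus after a 10-minute development. Reaction: 1.25nM Leishmania major PGAM with substrate and compound, 45 minutes at room temperature in TEA buffer (pH 7.6) with MgCl2 and Tween-20.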

[15] = target: Ubiquitin carboxyl-terminal hydrolase 1 (Homo sapiens) (UniProt O94782); test: Inhibitors of USP1/UAF1: Pilot qHTS (AID 504865); note: nearly all actives have a fitted effect of over 35% in size; note: potency is the fitted concentration of half-maximal effect
How it was run: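 Deubiquitinase activity followed as kinetic rhodamine fluorescence release from 150 nM Ub-Rho. 1 nM USP1/UAF1 with compound, after 15 min room-temperature preincubation, in HEPES pH 7.8 buffer containing TCEP, EDTA, BSA and Tween-20.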

[16] = qHTS for Inhibitors of ATXN expression: Validation of Cytotoxic Assay (AID 588349);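 note: cells exposed to compound for 72 hr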
How it was run: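 HEK293, compound dose series, 72 hr / 37 degrees C; viability via CellTiter Glo (intracellular ATP).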

[17] = qHTS for Inhibitors of ATXN expression: Validation (AID 588378); note: series mostly up to about 57 µM; nearly all actives have a fitted effect of over 75% in size
How it was run: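 Luciferase luminescence (Bright-Glo) from an ATXN2-FFLuc HEK293 line after 24 h compound exposure at 37 °C, preceded by a CellTiter-Fluor fluorescence viability read. Serial dilutions of a reference ATXN2 inhibitor and a luciferase inhibitor served as controls.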

[18] = target: ATPase family AAA domain-containing protein 5 (Homo sapiens) (UniProt Q96QE3); test: Validation screen for small molecules that inhibit ELG1-dependent DNA repair in human embryonic kidney (HEK293T) cells expressing luciferase-tagged ELG1 (AID 493107);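 note: cells co-treated with the DNA-damaging agent 5-fluorouridine alongside compound; series mostly up to about 46 µM; inhibitors lower the ELG1-luciferase luminescence signal; nearly all actives have a fitted effect of over 70% in size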
How it was run: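 Quantitative HTS in HEK293T cells carrying luciferase-tagged ELG1, stimulated with 5-fluorouridine alongside compound for 16 hr. Loss of luciferase signal marks inhibition of ELG1 response.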

Ubiquitin carboxyl-terminal hydrolase 1 (Homo sapiens), sequence (O94782 whole entry, looked up): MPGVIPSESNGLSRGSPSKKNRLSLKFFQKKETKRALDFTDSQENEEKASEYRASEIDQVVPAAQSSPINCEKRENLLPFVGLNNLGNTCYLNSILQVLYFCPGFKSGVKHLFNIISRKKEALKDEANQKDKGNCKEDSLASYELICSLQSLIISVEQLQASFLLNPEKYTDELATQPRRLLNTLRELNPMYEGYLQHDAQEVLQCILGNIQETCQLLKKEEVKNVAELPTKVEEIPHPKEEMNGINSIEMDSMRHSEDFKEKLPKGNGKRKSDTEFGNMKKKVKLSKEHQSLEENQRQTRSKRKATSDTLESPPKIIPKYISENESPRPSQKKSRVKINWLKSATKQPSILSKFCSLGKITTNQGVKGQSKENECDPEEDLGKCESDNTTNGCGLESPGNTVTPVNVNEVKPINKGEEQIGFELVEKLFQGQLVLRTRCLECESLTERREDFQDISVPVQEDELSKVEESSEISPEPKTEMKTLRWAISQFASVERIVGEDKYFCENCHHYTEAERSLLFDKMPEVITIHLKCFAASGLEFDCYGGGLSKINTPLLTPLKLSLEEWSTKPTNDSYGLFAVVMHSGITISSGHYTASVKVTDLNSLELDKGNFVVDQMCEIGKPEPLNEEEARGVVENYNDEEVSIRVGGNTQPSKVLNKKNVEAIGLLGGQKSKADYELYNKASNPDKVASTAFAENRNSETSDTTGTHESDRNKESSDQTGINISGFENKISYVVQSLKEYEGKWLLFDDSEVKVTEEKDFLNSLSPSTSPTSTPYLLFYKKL
D(1A) dopamine receptor (Homo sapiens), sequence (P21728 whole entry, looked up): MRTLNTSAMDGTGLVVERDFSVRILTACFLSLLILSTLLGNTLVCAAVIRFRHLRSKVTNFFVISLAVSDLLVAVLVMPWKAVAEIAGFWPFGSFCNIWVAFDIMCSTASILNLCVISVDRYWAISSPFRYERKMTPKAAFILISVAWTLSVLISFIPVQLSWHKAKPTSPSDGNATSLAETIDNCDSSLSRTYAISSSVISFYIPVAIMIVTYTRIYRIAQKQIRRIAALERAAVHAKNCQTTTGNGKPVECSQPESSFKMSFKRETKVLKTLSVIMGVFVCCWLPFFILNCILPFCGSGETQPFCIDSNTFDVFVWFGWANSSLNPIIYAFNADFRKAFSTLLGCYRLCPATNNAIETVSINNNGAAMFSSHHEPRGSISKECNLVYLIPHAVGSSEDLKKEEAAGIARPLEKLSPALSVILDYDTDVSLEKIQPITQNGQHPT
Peptidyl-prolyl cis-trans isomerase NIMA-interacting 1 (Homo sapiens), sequence (Q13526 whole entry, looked up): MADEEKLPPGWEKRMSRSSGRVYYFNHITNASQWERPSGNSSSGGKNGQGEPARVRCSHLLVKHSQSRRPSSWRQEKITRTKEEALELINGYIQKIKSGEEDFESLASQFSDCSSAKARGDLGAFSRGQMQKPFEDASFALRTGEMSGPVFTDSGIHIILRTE
phosphoglycerate mutase (Leishmania major), sequence (Q4Q090 1-553): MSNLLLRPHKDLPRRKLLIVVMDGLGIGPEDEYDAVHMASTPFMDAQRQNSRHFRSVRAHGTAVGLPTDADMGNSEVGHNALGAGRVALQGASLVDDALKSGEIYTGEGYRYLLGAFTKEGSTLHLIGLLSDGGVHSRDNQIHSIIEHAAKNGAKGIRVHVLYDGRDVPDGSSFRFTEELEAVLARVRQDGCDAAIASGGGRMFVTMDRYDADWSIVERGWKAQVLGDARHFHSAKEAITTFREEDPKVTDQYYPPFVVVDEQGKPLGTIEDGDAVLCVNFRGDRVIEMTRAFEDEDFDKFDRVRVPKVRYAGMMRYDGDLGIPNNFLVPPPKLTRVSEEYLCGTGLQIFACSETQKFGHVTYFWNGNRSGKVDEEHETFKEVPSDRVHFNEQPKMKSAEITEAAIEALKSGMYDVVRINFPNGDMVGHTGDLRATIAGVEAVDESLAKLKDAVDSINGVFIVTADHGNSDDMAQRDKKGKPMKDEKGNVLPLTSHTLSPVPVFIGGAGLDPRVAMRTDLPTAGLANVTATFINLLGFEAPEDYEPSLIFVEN
Galactokinase (Homo sapiens), sequence (P51570 whole entry, looked up): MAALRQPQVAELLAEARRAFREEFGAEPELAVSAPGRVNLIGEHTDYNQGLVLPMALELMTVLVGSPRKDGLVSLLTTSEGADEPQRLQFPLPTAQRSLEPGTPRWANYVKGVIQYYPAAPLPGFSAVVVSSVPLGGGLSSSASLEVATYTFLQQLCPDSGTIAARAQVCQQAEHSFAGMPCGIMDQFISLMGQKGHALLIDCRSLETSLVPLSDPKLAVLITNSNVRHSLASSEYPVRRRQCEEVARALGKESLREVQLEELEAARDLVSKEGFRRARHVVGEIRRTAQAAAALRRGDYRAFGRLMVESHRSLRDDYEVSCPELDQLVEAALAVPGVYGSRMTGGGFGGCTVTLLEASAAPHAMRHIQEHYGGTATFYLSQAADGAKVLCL
Phosphoglycerate kinase, glycosomal (Trypanosoma brucei brucei), sequence (P07378 whole entry, looked up): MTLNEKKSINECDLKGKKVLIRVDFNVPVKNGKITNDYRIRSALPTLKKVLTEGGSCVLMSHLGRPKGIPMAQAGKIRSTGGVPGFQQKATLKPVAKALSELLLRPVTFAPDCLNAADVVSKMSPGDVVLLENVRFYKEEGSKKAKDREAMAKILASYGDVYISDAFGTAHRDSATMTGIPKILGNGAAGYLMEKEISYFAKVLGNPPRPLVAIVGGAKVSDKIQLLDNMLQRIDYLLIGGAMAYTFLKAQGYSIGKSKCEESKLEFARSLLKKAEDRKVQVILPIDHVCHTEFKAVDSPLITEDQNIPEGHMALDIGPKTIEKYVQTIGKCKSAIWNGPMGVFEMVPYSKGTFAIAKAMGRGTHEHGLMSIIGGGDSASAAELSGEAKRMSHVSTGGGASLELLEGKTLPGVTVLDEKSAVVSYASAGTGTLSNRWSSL
ATPase family AAA domain-containing protein 5 (Homo sapiens), sequence (Q96QE3 whole entry, looked up, the tested form may be a part): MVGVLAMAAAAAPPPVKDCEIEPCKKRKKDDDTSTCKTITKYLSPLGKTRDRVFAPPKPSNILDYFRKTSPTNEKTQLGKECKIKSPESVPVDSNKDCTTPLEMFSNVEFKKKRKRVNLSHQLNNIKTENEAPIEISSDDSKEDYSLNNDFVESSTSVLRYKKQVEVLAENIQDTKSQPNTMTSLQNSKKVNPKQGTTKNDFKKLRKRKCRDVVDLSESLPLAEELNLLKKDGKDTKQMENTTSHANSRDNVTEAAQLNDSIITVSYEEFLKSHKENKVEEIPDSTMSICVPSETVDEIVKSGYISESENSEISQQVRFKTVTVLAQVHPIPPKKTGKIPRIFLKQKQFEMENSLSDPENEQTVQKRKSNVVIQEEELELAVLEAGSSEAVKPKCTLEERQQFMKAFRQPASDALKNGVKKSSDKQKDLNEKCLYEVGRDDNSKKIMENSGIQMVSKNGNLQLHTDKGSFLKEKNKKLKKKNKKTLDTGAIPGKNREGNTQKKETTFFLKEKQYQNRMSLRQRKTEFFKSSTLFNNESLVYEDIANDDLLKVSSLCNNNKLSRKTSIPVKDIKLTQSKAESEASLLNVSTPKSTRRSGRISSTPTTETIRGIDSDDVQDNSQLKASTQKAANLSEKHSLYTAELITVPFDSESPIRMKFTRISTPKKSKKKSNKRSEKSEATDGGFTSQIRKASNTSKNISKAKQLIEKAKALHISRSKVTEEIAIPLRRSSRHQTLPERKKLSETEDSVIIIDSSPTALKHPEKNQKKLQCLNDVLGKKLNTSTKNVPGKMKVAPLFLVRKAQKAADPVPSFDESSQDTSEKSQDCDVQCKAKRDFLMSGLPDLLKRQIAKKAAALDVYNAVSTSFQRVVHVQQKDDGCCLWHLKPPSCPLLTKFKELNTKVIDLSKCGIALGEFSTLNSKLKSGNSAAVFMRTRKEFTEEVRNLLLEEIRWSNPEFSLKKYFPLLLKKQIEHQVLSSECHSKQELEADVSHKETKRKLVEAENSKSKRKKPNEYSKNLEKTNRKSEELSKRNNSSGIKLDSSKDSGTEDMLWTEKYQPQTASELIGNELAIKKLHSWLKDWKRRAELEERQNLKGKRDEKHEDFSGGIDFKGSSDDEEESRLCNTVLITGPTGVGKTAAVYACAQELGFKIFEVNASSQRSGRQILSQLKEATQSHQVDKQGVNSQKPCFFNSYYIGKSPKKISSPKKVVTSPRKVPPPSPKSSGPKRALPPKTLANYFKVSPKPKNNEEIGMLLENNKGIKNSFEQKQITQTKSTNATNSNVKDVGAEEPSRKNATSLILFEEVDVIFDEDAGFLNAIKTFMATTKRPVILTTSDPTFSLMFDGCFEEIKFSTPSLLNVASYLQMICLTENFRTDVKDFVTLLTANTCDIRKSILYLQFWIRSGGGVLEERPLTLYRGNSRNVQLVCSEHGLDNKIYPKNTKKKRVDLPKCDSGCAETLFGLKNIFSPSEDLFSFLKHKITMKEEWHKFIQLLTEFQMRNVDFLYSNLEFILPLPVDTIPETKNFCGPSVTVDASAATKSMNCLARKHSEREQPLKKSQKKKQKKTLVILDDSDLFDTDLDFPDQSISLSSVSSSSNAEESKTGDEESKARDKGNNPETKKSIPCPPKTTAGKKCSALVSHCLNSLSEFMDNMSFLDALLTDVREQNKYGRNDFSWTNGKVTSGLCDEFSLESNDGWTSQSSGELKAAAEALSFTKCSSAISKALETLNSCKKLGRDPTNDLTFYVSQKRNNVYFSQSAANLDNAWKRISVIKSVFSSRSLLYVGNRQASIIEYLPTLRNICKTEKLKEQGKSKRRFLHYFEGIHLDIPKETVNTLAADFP
Thyrotropin-releasing hormone receptor (Homo sapiens), sequence (P34981 whole entry, looked up): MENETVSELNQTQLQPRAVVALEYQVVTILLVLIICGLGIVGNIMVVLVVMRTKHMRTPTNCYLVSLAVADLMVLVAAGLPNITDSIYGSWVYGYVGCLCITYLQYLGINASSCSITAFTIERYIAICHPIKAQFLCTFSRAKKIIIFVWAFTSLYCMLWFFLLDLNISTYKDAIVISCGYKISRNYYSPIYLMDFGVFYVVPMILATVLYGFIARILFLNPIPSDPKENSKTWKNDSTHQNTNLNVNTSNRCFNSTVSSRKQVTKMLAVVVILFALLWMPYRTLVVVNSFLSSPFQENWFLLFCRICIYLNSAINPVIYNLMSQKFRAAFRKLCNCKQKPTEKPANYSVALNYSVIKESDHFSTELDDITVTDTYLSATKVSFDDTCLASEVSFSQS

Structure (SMILES) | outcome [1] | outcome [2] | Potency [3] | Potency [4] | Potency [5] | Potency [6] | activation [7] | Potency [8] | viability change [8] [%] | outcome [9] | Potency [10] | Potency [11] | Potency [12] | Potency [13] | Potency [14] | Potency [15] | Potency [16] | Potency [17] | Potency [18]
Cc1nc2c(OCc3ccccc3)cccn2c1CC#N | inactive | inactive | inactive | inactive | inactive | inactive | 0.25% (inactive) | inactive | -7.51 | inactive | inactive | inactive | inactive | inactive | inactive | inactive | inactive | inactive | 
CC(N)=O | inactive | inactive | inactive | inactive | inactive | inactive | 0.25% (inactive) | inactive | 1.69 | inactive | inactive | inactive |  | inactive | inactive | inactive | inactive | inactive | 
COc1cc(CC(=O)O)ccc1O | inactive | inactive | inactive | inactive | inactive | inactive | 0.125% (inactive) | inactive | 3.47 | inactive |  | inactive | inactive | inactive | inactive | inactive | inactive | inactive | 
N[C@@H](CCC(=O)N[C@H](CSN=O)C(=O)NCC(=O)O)C(=O)O | inactive | inactive | inactive | inactive | inactive | inactive | 1.31% (inactive) | inactive | 5.63 | inactive | inactive | inactive | inactive | inactive |  | inactive | inactive | inactive | 
N=C(N)c1ccc(OCCCCCOc2ccc(C(=N)N)cc2)cc1 (tested in a mixture with another compound) | inactive | inactive | inactive | inactive | inactive | inactive | 1.31% (inactive) | inactive | -17 | inactive | inactive | inactive | inactive | inactive |  | inactive | inactive | inactive | 
CC1=C(C(=O)O)N2C(=O)[C@@H](NC(=O)C(N)C3=CCC=CC3)[C@H]2SC1 (stereo partly specified) | inactive | inactive | inactive | inactive | inactive | inactive |  | inactive | 3.51 | inactive |  | inactive |  | inactive | inactive | inactive | inactive | inactive | inactive
O=C(O)C1=CC(=C(c2ccc(O)c(C(=O)O)c2)c2ccc(O)c(C(=O)O)c2)C=CC1=O | inactive | inactive | inactive | inactive | inactive | inactive | 1% (inactive) | inactive | -5.86 |  | 14.1 µM (active) | inactive | 0.675 µM (active) | 0.0757 µM (active) |  | 8.91 µM (active) | inactive | inactive | 
Nc1ccc(-c2ccc3ccccc3n2)cc1 | inactive | inactive | inactive | inactive | inactive | 2.59 µM (active) | 4% (inactive) | inactive | -6.75 | inactive | inactive |  | inactive | inactive | inactive | inactive | inactive | inactive | 
NCC(O)(CS(=O)(=O)O)c1ccc(Cl)cc1 (stereo unspecified) | inactive | inactive | inactive | inactive | inactive | inactive | 0.25% (inactive) | inactive | 4.12 |  | inactive | inactive | inactive |  | inactive | inactive | inactive | inactive | 
CNc1cc(NS(=O)(=O)c2ccc(N)cc2)nc(NC)n1 | inactive | inactive | inactive | inactive | inactive | inactive | 0.25% (inactive) | inactive | 6.74 | inactive | inactive | inactive | inactive | inactive | inactive | inactive | inactive | inactive | 
O=C(O)c1cccnc1C(=O)O | inactive | inactive | inactive | inactive | inactive | inactive |  | inactive | 1.3 | inactive | inactive | inactive | inactive | inactive | inactive | inactive | inactive | inactive | inactive
COc1cc2c(CCNC(C)=O)c[nH]c2cc1O | inactive | inactive | inactive | inactive | inactive | inactive | 0.875% (inactive) | inactive | -0.977 | inactive | inactive | inactive | inactive |  | inactive | inactive | inactive | inactive | 
Oc1cc(O)c2c(c1)O[C@H](c1ccc(O)c(O)c1)[C@@H](O)C2 | inactive | inactive | inactive | inactive | inactive | inactive |  | inactive | 1.23 |  | inactive | inactive | inactive | inactive | inactive | inactive | inactive | inactive | inactive
